Results: PubChem BioAssay (EPA / NIEHS)
Where “and” joins values, the source holds several entries; their conditions need not be identical. Identical values can stand only once. Results filed as inconclusive are left out. Calls of active or inactive are those of the source. How the source made its calls: active means hit-call score of the fitted dose curve at least 0.9, where 1 is the maximum; inconclusive means response in the unintended direction; inactive means score below 0.9.

Biological target: Retinoic acid receptor RXR-alpha (Homo sapiens) (UniProt P19793)
Assay: ATG_RXRa_TRANS: Attagene TRANS-FACTORIAL HepG2 Assay for human Retinoid X Receptor alpha (RXRa) (AID 2283012)
Description: ATG_TRANS is a cell-based, multiplexed-readout assay that uses HepG2, a human liver cell line, with measurements taken at 24 hours after chemical dosing in a 24-well plate.ATG_RXRa_TRANS is one of 30 assay component(s) measured or calculated from the ATG_TRANS assay. It is designed to make measurements of mRNA induction, a form of inducible reporter, as detected with fluorescence intensity signals by Reverse transcription polymerase chain reaction (RT-PCR) and Capillary electrophoresis technology.Data from the assay component ATG_RXRa_TRANS was analyzed into 1 assay endpoint. This assay endpoint, ATG_RXRa_TRANS, was analyzed in the positive analysis fitting direction relative to DMSO as the negative control and baseline of activity. Using a type of inducible reporter, measures of mRNA for gain-of-signal activity can be used to understand the reporter gene at the transcription factor-level as they relate to the gene RXRA. Furthermore, this assay endpoint can be referred to as a primary readout, because this assay has produced multiple assay endpoints where this one serves a reporter gene function. To generalize the intended target to other relatable targets, this assay endpoint is annotated to the nuclear receptor intended target family, where the subfamily is non-steroidal.
Human liver HepG2 cells are transiently transfected with multiple reporter transcription units (MRTUs) in 6-well plates using FuGene 6 reagent (Roche; 3 ml FuGene/1 mg DNA). The MRTU constructs are regulated by a cis-regulating element (promoter). […] A major difference between the CIS and TRANS system is that in CIS activities of endogenous TFs are measured, whereas the TRANS assay evaluates changes in activities of exogenous, chimeric NR-Gal4 proteins. […] At the end of 24 hour incubation, total RNA was isolated using TriZol reagent (Invitrogen). The isolated RNA is then reverse-transcribed using oligo(dT) primer and Mo-MLV reverse transcriptase (Invitrogen) with DNAse I (Ambion) treatment for 30 min. The one-tenth of the produced cDNA was amplified by PCR using Taq DNA polymerase (Invitrogen) and two reporter sequence-specific primers. The PCR products were fluorescently labeled by primer extension with 6-arboxyfluorescein (6-FAM) 5'-labeled reporter sequence-specific primer (2 min at 95 C, 20 s at 68 C and 10 min at 72 C) and these products were digested with 5U of HpaI (New England Biolabs) for 2h at 37 C. The fragments were purified using Qiaquick PCR columns (Qiagen), analyzed on an ABI 3130xL genetic analyzer (Applied Biosystems) with peak positions identified by using a set of X-rhodamine (ROX)-labeled MapMarker1000 molecular weight standards (BioVentures). The raw capillary electrophoresis data was processed using Attagraph software (Attagene).

Retinoic acid receptor RXR-alpha (Homo sapiens), sequence (P19793 whole entry, looked up): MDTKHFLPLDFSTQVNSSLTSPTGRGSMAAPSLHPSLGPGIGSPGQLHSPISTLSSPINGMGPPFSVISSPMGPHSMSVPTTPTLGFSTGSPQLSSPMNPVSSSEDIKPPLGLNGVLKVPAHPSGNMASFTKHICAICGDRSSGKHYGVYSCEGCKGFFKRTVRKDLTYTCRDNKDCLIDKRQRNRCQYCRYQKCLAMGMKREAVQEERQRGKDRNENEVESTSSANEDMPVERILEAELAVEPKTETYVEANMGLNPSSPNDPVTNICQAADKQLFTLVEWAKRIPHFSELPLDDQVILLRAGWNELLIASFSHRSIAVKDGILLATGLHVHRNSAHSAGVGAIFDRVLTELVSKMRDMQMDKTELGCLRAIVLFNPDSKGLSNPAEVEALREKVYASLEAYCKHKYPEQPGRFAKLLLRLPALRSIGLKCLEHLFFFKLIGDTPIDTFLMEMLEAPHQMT

Structure (SMILES)	outcome	AC50
O=C(O)c1cccc(C(=O)O)n1	inactive	–
C=Cc1ccc(O)c(OC)c1	inactive	–
Cc1cc(C(C)(C)C)c(O)c(C(C)(C)C)c1	–	15.6 µM (active) and 865 nM (active)
Cn1sccc1=O	inactive	–
c1ccc2c(c1)CCC2	inactive	–
CC1COCc2cc3c(cc21)C(C)(C)C(C)C3(C)C (stereo not given)	inactive	–
CC(O)COc1ccccc1 (stereo not given)	inactive	–
CCc1ccccc1O	inactive	–
c1ccc(CNc2ncnc3c2ncn3C2CCCCO2)cc1 (stereo not given)	inactive	–
CN(C)c1ccc(C(=C2C=CC(=[N+](C)C)C=C2)c2ccccc2)cc1	inactive	–
Cc1[nH]nc2c1N=C(c1ccccc1Cl)c1cc([N+](=O)[O-])ccc1N2	inactive	–
O=C(O)CN(CCCN(CC(=O)O)CC(=O)O)CC(=O)O	inactive	–
NS(=O)(=O)O	inactive	–
C=CC(=O)OCC(CO)(COCC(COC(=O)C=C)(COC(=O)C=C)COC(=O)C=C)COC(=O)C=C	inactive	–
CCCCCCCCCCCCCC[n+]1ccccc1	inactive	–
CCCCCC(C)OC(=O)COc1ccc(Cl)c2cccnc12 (stereo not given)	inactive	–
O=c1cc(-c2ccccc2)oc2ccc3ccccc3c12	inactive	–
CC(C)[C@@H]1CC[C@@H](C)C[C@H]1O	inactive	–
CCCC=O	inactive	–
FC(F)(F)C1(F)C(F)(F)C(F)(F)C(F)(F)C(F)(C(F)(F)F)C1(F)F (stereo not given)	inactive	–

Structure (SMILES)	outcome	AC50
O=CC(F)(F)C(F)(F)C(F)(F)C(F)F	inactive	–
CCCCCCCCC1CCC(=O)O1 (stereo not given)	inactive	–
C=CC(=O)OCCC(F)(F)C(F)(F)C(F)(F)C(F)(F)C(F)(F)C(F)(F)C(F)(F)C(F)(F)F	inactive	–
O=C1OC2(c3ccccc31)c1cc(I)c(O)c(I)c1Oc1c2cc(I)c(O)c1I	inactive	–
Oc1cccc2c(O)cccc12	inactive	–
CCOC(=O)c1nc(C(Cl)(Cl)Cl)n(-c2ccc(Cl)cc2Cl)n1	inactive	–
NNC(=O)CCCCC(=O)NN	inactive	–
Nc1cc(Cl)c(-c2cc(Cl)c(N)cc2Cl)cc1Cl	inactive	–
CCOC(OCC)C(=O)c1ccccc1	inactive	–
CCOC=O	inactive	–
O=C(CC(=O)C(F)(F)C(F)(F)C(F)(F)F)c1cccs1	inactive	–
CCCCCCCCCCCC	inactive	–
COC(O)c1ccccc1 (stereo not given)	inactive	–
O=C(O)CCC(F)(F)C(F)(F)C(F)(F)C(F)(F)C(F)(F)F	inactive	–
O=C(c1cc(O)c(O)c(O)c1)c1ccc(O)c(O)c1O	inactive	–
Oc1c(Cl)cc(Cl)cc1Sc1cc(Cl)cc(Cl)c1O	inactive	–
OCCN1CN(CCO)CN(CCO)C1	inactive	–
CN(Cc1cnc2nc(N)nc(N)c2n1)c1ccc(C(=O)N[C@@H](CCC(=O)O)C(=O)O)cc1	inactive	–
O=P(O)(O)CCC(F)(F)C(F)(F)C(F)(F)C(F)(F)C(F)(F)C(F)(F)C(F)(F)C(F)(F)F	inactive	–
OCC(F)(F)C(F)(F)C(F)(F)C(F)(F)C(F)(F)C(F)(F)C(F)(F)C(F)(F)C(F)(F)C(F)(F)C(F)(F)F	inactive	–
